Among the data in PubChem BioAssay (EPA / NIEHS) are outcome and AC50 values, retold here.

Several values for one entry are separate records, joined by “and”; a condition that tells them apart may be missing. Equal values may be shown once. Activity calls are given as the source filed them. How the source made its calls: active means hit-call score of the fitted dose curve at least 0.9, where 1 is the maximum; inactive means score below 0.9.

Test [1] in a line: IUF_NPC1b_proliferation_BrdU_72hr: Leibniz Research Institute for Environmental Medicine (IUF) 72-hour Neural Progenitor Cell Bromodeoxyuridine (BrdU) Proliferation Assay (NPC1b) (AID 2284207). The procedure, abridged: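 BrdU luminescence ELISA quantified DNA synthesis over the last 16 h of a 72 h exposure, fitted against DMSO. Primary hNPC spheres from gestational week 16-19 cortex grown with EGF/FGF at 37C, pH 7.2-7.6.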

A short description of test [2]: IUF_NPC1a_proliferation_area_72hr: Leibniz Research Institute for Environmental Medicine (IUF) 72-hour Neural Progenitor Cell Proliferation Area Assay (NPC1a) (AID 2284208). The method in brief:
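Proliferation is scored as sphere area gain in primary human fetal neural progenitors treated for 72 h in EGF/FGF-containing medium. Viability, LDH and BrdU readouts come from the same wells.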

Test [3] in a line: IUF_NPC1_viability_72hr: Viability Assessment at 72 hours in the Leibniz Research Institute for Environmental Medicine (IUF) Neural Progenitor Cell Proliferation Assay (NPC1) (AID 2284209). The method in brief: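 Single spheres (0.25-0.35 mm) of human fetal cortex-derived neural progenitor cells were grown in proliferation medium with EGF and FGF at 37C and 5% CO2. They were exposed for 72 h without renewal, and viability was read by alamar blue resorufin fluorescence.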

The nature of test [4]: CCTE_Mundy_HCI_Cortical_Synap_Neur_Matur_NeuriteSpotCountPerNeuriteLength: CCTE's Synaptogenesis and Neurite Maturation Assay in rat cortical cells for Neurite Spot Count per Neurite Length, Mundy Lab (AID 2284210). The procedure, abridged: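 Rat primary cortical cultures, AraC added at DIV 5 to suppress glia; chemical exposure from DIV 7 to DIV 12. Fixed cells stained for MAP2 and synaptophysin plus Hoechst; synaptophysin puncta per neurite length quantified by high-content imaging, relative to DMSO.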

Test [5] is described as follows: CCTE_Mundy_HCI_Cortical_Synap_Neur_Matur_BPCount: CCTE's Synaptogenesis and Neurite Maturation Assay in rat cortical cells for Branch Point Count, Mundy Lab (AID 2284211). The procedure, abridged:
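Rat primary cortical cultures, AraC added DIV 5; chemicals dosed DIV 7 through DIV 12. Fixed cells stained for MAP2, synaptophysin and Hoechst; neurite branch points counted by automated high-content imaging, fitted relative to DMSO.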

The nature of test [6]: CCTE_Mundy_HCI_Cortical_NOG_NeuriteCount: CCTE's Neurite Outgrowth Assay in rat cortical cells for Neurite Count, Mundy Lab (AID 2284212).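 Further: cells fixed about two days after chemical exposure began.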 The method in brief:
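Neurite number per cell from high-content imaging of betaIII-tubulin immunostaining, with Hoechst nuclear counterstain.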

Test [7] in a line: CCTE_Mundy_HCI_Cortical_NOG_NeuriteLength: CCTE's Neurite Outgrowth Assay in rat cortical cells for Neurite Length, Mundy Lab (AID 2284213). The procedure, abridged: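 Neurite length was read by high-content imaging of βIII-tubulin-labelled neurites in rat primary cortical cultures. Activity was fitted relative to DMSO.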
Test [8] is described as follows: CCTE_Mundy_HCI_Cortical_Synap_Neur_Matur_NeuriteLength: CCTE's Synaptogenesis and Neurite Maturation Assay in rat cortical cells for Neurite Length, Mundy Lab (AID 2284214). The procedure, abridged:
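Rat primary cortical cultures, AraC added DIV 5, dosed DIV 7 through DIV 12 […]. Fixed, MAP2/synaptophysin immunostained with Hoechst; neurite length by high-content imaging, fitted in positive direction versus DMSO.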

Test [9] is described as follows: CCTE_Mundy_HCI_Cortical_Synap_Neur_Matur_NeuriteSpotCountPerNeuron: CCTE's Synaptogenesis and Neurite Maturation Assay in rat cortical cells for Neurite Spot Count per Neuron Count, Mundy Lab (AID 2284215). The procedure, abridged: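 Synapse density is scored as synaptophysin spots along neurites per neuron in fixed rat cortical neurons, measured at DIV 12 after chemical dosing at DIV 7. DMSO is the negative control and activity baseline.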

Test [10] in a line: CCTE_Mundy_HCI_Cortical_Synap_Neur_Matur_SynapseCount: CCTE's Synaptogenesis and Neurite Maturation Assay in rat cortical cells for Synapse Count, Mundy Lab (AID 2284218). The procedure, abridged: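 Rat primary cortical cultures, AraC at DIV 5, chemical dosing DIV 7 to DIV 12 (288.33 h). Fixed cells stained for MAP2, synaptophysin and Hoechst; synapses per neuron counted by high-content imaging, loss of signal versus DMSO.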

A short description of test [11]: CCTE_Mundy_HCI_Cortical_Synap_Neur_Matur_NeuriteCount: CCTE's Synaptogenesis and Neurite Maturation Assay in rat cortical cells for Neurite Count, Mundy Lab (AID 2284222).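 Further: exposure from day 7 to day 12 in vitro with readout at day 12.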 The method in brief: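 Rat primary cortical cells; AraC added at DIV 5, chemicals dosed with media change at DIV 7 through DIV 12. MAP2/synaptophysin/Hoechst immunostaining, high-content imaging of neurite number; fitted relative to DMSO.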

The nature of test [12]: CCTE_Mundy_HCI_Cortical_Synap_Neur_Matur_CellBodySpotCount: CCTE's Synaptogenesis and Neurite Maturation Assay in rat cortical cells for Cell Body Spot Count, Mundy Lab (AID 2284223). The procedure, abridged:
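Synapse number at neuronal cell bodies was quantified as synaptophysin puncta per neuron in rat cortical cultures exposed from DIV 7 to DIV 12. Values were normalised to DMSO.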

Read-out in test [13]: Secreted IgG (sIgG), gene 3500
Nature of the test: BSK_BT_sIgG: BioMAP Diversity Plus: BT Assay for Secreted IgG (sIgG) Biomarker Activity (AID 2284226). Particulars: primary human B cells with PBMC. The procedure, abridged:
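Human B cell plus PBMC co-culture; secreted IgG measured by ELISA 24 h after chemical dosing. Response fitted in positive direction relative to DMSO baseline.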

Test [14] can be described thus: BSK_BT_Bcell_Proliferation: Viability Assessment in the BioMAP Diversity Plus: BT Assay for B cell Proliferation (AID 2284227). Particulars: primary human B cells with PBMC. The method in brief: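 Human B cells co-cultured with PBMC were dosed with test chemicals and relative cell number was quantified by SRB staining at 72 h. Cells were fixed in 10% TCA, stained with 0.1% SRB and read at 560 nm. Activity was fitted in the positive direction against DMSO.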

Read-out in test [15]: Interleukin 6 (IL6), IL6 (gene 3569)
Nature of the test: BSK_BT_xIL6: BioMAP Diversity Plus: BT Assay for Interleukin 6 (IL6) Biomarker Activity (AID 2284228). Particulars: primary human B cells with PBMC. The procedure, abridged: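 Chemical added to human B cell/PBMC co-culture → 24 h → supernatant IL-6 by Luminex xMAP → fit vs DMSO baseline, upward direction.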

Read-out in test [16]: Interleukin 17A (IL17A), IL17A (gene 3605)
The experiment in a line: BSK_BT_xIL17A: BioMAP Diversity Plus: BT Assay for Interleukin 17A (IL17A) Biomarker Activity (AID 2284229). Particulars: primary human B cells with PBMC. The method in brief: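 Chemicals were added to a human B cell and PBMC co-culture. After 24 h, secreted IL-17A was measured with Luminex xMAP. Curves were fitted in the positive direction, with DMSO wells as baseline.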

Read-out in test [17]: Tumor necrosis factor (Homo sapiens) (UniProt P01375)
The experiment in a line: BSK_BT_xTNFa: BioMAP Diversity Plus: BT Assay for Tumor necrosis factor alpha (TNF-alpha) Biomarker Activity (AID 2284230). The settings on record: primary human B cells with PBMC. The method in brief: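 B cells with PBMC in co-culture, dosed and sampled at 24 h; secreted TNF-alpha measured by Luminex xMAP bead assay. Activity fitted in the gain direction against DMSO as negative control and baseline.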

The nature of test [18]: TAMU_PeakParms_SingleDonor1434_Chronotropy: Texas A&M University (TAMU) 1.5-hr Human Induced Pluripotent Stem Cell (iPSC)-derived Cardiomyocytes Calcium (Ca+2) Flux Assay for Cardiotoxicity: Chronotropy (changes in peak frequency) (AID 2284217). The settings on record: actives raise or lower the signal. The method in brief:
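iPSC-derived cardiomyocytes (single donor 1434) dosed at 0.2, 1, 10 and 100 uM in 0.5% DMSO for 1.5 h at 37C; Ca2+ dye fluorescence gave average beat frequency. Zero-beat points removed; bidirectional fit versus DMSO, POD as EC05.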

Sequence of Tumor necrosis factor (Homo sapiens) (P01375 whole entry, looked up): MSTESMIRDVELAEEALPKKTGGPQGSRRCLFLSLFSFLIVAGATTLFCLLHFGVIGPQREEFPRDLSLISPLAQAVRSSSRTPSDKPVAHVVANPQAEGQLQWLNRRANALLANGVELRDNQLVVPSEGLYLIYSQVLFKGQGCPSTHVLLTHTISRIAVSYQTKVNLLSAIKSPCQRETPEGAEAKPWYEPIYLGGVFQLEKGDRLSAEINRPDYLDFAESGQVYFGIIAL

Consider `CC1(C)S[C@@H]2[C@H](NC(=O)COc3ccccc3)C(=O)N2[C@H]1C(=O)O`, for which the compound was called inactive in [1], in [2], in [3], in test [4], in test [5] and in test [6]. Further, the call in test [7], in [8], in test [9], in test [10], in test [11] and in test [12] was inactive.

For `CC(C)C(=O)C(C)C`, the outcome in [13], in test [14], in [15], in test [16] and in test [17] was inactive.

Usually AC50 stands for the midpoint of the concentration-response curve, whichever way the signal moves. With `CCCCCCCCCCCCCCCC[N+](C)(C)CC`, the AC50 is 0.0956 µM (active) in [13]; 1.81 µM (active) in test [14]; 13.4 µM (active) in test [15]; 1.63 µM (active) in test [16]; 12 µM (active) in [17].

As for `C=CC(=O)OCC(Br)CBr` (stereo not drawn), the AC50 in test [13] is 7.95 µM (active); in [14], 20 µM (active); in test [15] it was 12.9 µM (active); in [16], 7.7 µM (active); in test [17], 28.1 µM (active).

For `c1ccc(-c2ccccn2)nc1`, in test [13], the half-maximal activity concentration (AC50) is 20 µM (active). The result in test [14], in test [15], in test [16] and in test [17] was inactive.

In the case of `C/C=C\C/C=C/CCCCCCCCOC(C)=O`, the AC50 in test [13] is 17 µM (active); in test [14], 28 µM (active); in [15], 15.2 µM (active); in [16], 15.1 µM (active); in [17], 20 µM (active).

`COc1ccc2nc(N)sc2c1`: the outcome in test [13], in test [14], in [15], in test [16] and in test [17] was inactive.

With `CCCCC/C=C\C/C=C\CCCCCCCC(=O)OC`, the AC50 in test [13] was 20 µM (active); in [14], 26.3 µM (active); in test [15] it was 24.8 µM (active); in test [16], 23.8 µM (active); in test [17] it was 30 µM (active).

As to `C=CCOc1c(Br)cc(Br)cc1Br`, the outcome in test [13], in test [14], in test [15], in test [16] and in test [17] was inactive.

Turning to `CCOc1nc(F)cc2nc(S(=O)(=O)Nc3c(Cl)cccc3C(=O)OC)nn12`, the outcome in test [13], in test [14], in [15], in [16] and in test [17] was inactive.

Turning to `COCc1c(C(C)C)nc(C(C)C)c(/C=C/[C@@H](O)C[C@@H](O)CC(=O)O)c1-c1ccc(F)cc1`, the concentration at half-maximal activity (AC50) is 0.0231 µM (active) in [13]; 0.24 µM (active) in test [14]; 0.494 µM (active) in test [15]; 0.312 µM (active) in [16]; 0.512 µM (active) in [17].

For `c1ccc2c(c1)ccc1cc3c(ccc4ccccc43)cc12`, the concentration at half-maximal activity (AC50) is 50 µM (active) in [18]; 3.57 µM (active) and 15 nM (active) in test [15]. Besides, the result in [13], in test [14], in test [16] and in test [17] was inactive.

For `O=c1c2ccccc2oc2ccccc12`, the AC50 in test [13] was 11.7 µM (active). The outcome in test [14], in test [15], in test [16] and in [17] was inactive.

Take `C#CC1(O)CC[C@H]2[C@@H]3CCC4=CCCC[C@@H]4[C@H]3CC[C@@]21C` (stereo partly drawn): the concentration at half-maximal activity (AC50) in test [13] is 10.7 µM (active); in test [14], 30.1 µM (active); in [15] it was 28.1 µM (active); in test [16], 14.5 µM (active); in test [17], 34.2 µM (active).

For `S=C(NC1CCCCC1)NC1CCCCC1`, the AC50 in test [13] is 20 µM (active); in test [14] it was 31.2 µM (active). Further, the result in [15], in [16] and in [17] was inactive.
